From PubChem BioAssay (Tox21)
Inconclusive results are not listed. Entries that show only a call come without a potency. The source made the active and inactive calls. Calls come from the whole dose curve; as a rule, active = well fitted cell-killing curve with a large enough effect in the repeat runs; inconclusive = weak or mixed curves, or effect the other way; inactive = flat fitted curve, though single readings scatter.

Experiment: qHTS assay to identify small molecule antagonists of the constitutive androstane receptor (CAR) signaling pathway - cell viability counter screen (AID 1224837); note: nearly all actives have a fitted effect of over 45% in size
Settings: HepG2-CYP2B6-hCAR viability, CellTiter-Fluor, 23 h, co-treated with 50 nM CITCO; series mostly up to 92.4 µM
Text: National Center for Advancing Translational Sciences [NCATS]
NIH Chemical Genomics Center [NCGC]
U.S. Environmental Protection Agency [EPA]
National Institutes of Environmental Health Sciences [NIEHS]
National Toxicology Program [NTP]
U.S. Food and Drug Administration [FDA]
The constitutive androstane receptor (CAR) is a nuclear receptor which regulates multiple drug metabolizing enzymes (DMEs) and transporters. Activating CAR will generally increase the transcription and subsequent translation of CYP2B6 and CYP3A4. These two DMEs represent about 50% of the drug metabolizing potential in the body. When CAR is deactivated, the metabolizing potential in the body will decrease, subsequently increasing the toxicity in the body or lowering the therapeutic potential of a pro-drug. Recently, there have also been studies performed indicating CARs role in energy metabolism and cancer therapy. Therefore, inhibiting CARs activity could have a potential effect on diabetes and cancer. Identifying environmental toxins and compounds which modulate CAR, through the use of the Tox21 10K compound collection, will be an important step in determining the toxicity and potential therapeutic effects these factors will have on the human body. To differentiate true CAR antagonists from cytotoxic substances, the assay is multiplexed with a cell viability assay.
Tox21 Assay Protocol Summary:
A double-stable (hCAR and CYP2B6-2.2kb) transfected cell line, derived from human hepatoma (HepG2) cells, was utilized for the duration of the quantitative high-throughput screens. The HepG2-CYP2B6-hCAR cells were dispensed at 2500 cells/4 uL/well in 1536-well white solid bottom plates using a Multidrop Combi. After the assay plates were incubated at 37 C/5% CO2 for 4 hrs, 23 nL of compounds at 15 concentrations (from 5-48 columns) or positive control (from 1 to 4 columns) were transferred to the assay plates using a Pintool station. One uL of CITCO (final concentration = 50 nM) was added, using a Flying Reagent Dispenser, inside each well. After a 23 hr incubation period at 37 C/5% CO2, 1 uL of CellTiter-Fluor reagent was added into each well of the assay plates using a Flying Reagent Dispenser. The fluorescence intensity in the plates was then measured using a ViewLux plate reader.

Row | SMILES | Potency
1 | CSc1ccc(Cl)cc1 | inactive
2 | COc1ccc(CCC(C)=O)cc1 | inactive
3 | CN(C)c1ccc(Cc2ccc(N(C)C)cc2)cc1 | inactive
4 | C=C(C)[C@H]1CC=C(C)C(=O)C1 | inactive
5 | C[Si]1(C)O[Si](C)(C)O[Si](C)(C)O[Si](C)(C)O1 | inactive
6 | COC(=O)c1cccnc1 | inactive
7 | CC(=O)Oc1ccc(C)cc1 | inactive
8 | COC(=O)CCCC(=O)OC | inactive
9 | NCCN1CCNCC1 | inactive
10 | CCCCCCO | inactive
11 | C=CC[N+](C)(C)CC=C | inactive
12 | CC(C)(C#N)c1cc(Cn2cncn2)cc(C(C)(C)C#N)c1 | inactive
13 | CC(C)=CCl | inactive
14 | CCCCCCCCCCCC(=O)OC | inactive
15 | CC(=O)OCc1ccco1 | inactive
16 | CCCCOC(=O)c1ccc(N)cc1 | inactive
17 | O=C(O)c1ccc(C(=O)O)c(C(=O)O)c1 | inactive
18 | CCCCCCC=O | inactive
19 | C=CC(=O)OCCC(=O)O | inactive
20 | C=CC(C)CCCC(C)(C)O (stereo not given) | inactive

Row | SMILES | Potency
21 | O=C(O)c1ccccc1C(=O)O | inactive
22 | CC(=O)OCc1ccccc1 | inactive
23 | CC(C)OC(=O)COc1ccc(Cl)cc1Cl | inactive
24 | O=C1c2ccccc2CCc2ccccc21 | inactive
25 | Cc1ccc(C(C)C)c(O)c1 | inactive
26 | COc1ccc(C)cc1N | inactive
27 | NCCNCCN | inactive
28 | CCCCCCCC=O | inactive
29 | CC(=O)CC(C)(C)O | inactive
30 | CC(C)(Oc1ccc(CCNC(=O)c2ccc(Cl)cc2)cc1)C(=O)O | inactive
31 | Brc1ccc(Br)c(Br)c1 | inactive
32 | O=C(O)/C=C/C(=O)O | inactive
33 | Cc1ccc(S(=O)(=O)N=C=O)cc1 | inactive
34 | CN(C)CCOC(=O)COc1ccc(Cl)cc1 | inactive
35 | COc1ccc(N)c(C)c1 | inactive
36 | C=C(C)CNCC | inactive
37 | CC1(C)NC(=O)NC1=O | inactive
38 | O=C(O)CCCCCCCCC(=O)O | inactive
39 | COc1ccc([N+](=O)[O-])cc1N | inactive
40 | C[C@]12CC[C@@H]3c4ccc(O)cc4CC[C@H]3[C@@H]1C[C@@H](O)[C@@H]2O | inactive
